# Source: the supplement of paper PMC10849652
# Of roughly 7,900 targets only a part is listed; those with a hit were picked by preference. About 0.6% of all pairs of compound and target were hits. A number with no mark means an inactive call.
# Assays:
# Test in all cases: log2 fold change, soluble protein after heating vs DMSO (PISA); higher = thermal stabilisation; K562 cells, 10 uM, 30 min; active = over 0.2 and 3.5 SD of the protein, either way, in both replicates (recomputed)
# [1] = compound: CS(=O)(=O)c1ccc(-c2cnc(N)c(C(=O)Nc3ccccc3)n2)cc1
# Procedure, shortened: (§1)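 Aliquots of K562 cells (2×10^6 cells/mL) treated with 10 μM compound for 30 min were heated for 3 min over 48°C-58°C. After pooling and extraction in PBS with 0.5% NP-40 at 4°C, soluble protein from a 21,000xg, 90 min spin was quantified by TMTpro 16plex LC-MS/MS with channel sums equalised. Thermal stability is expressed against control samples, from duplicates, as a log2 fold change.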
# [2] = compound: C[C@@H](Oc1cc(-c2cnn(C3CCNCC3)c2)cnc1N)c1c(Cl)ccc(F)c1Cl [crizotinib]
# Procedure, shortened: as §1
# [3] = compound: C[C@H](C1=CC=C(C=C1)C(=O)NC2=C3C=CNC3=NC=C2)N
# Procedure, shortened: as §1
# [4] = compound: C[C@H](Nc1ncnc2nc[nH]c12)c1cc2cccc(Cl)c2c(=O)n1-c1ccccc1 [duvelisib]
# Procedure, shortened: as §1
# [5] = compound: Cc1cc(Nc2cc(CN3CCOCC3)c3nc(C)c(Cc4ccc(Cl)cc4F)n3n2)n[nH]1 [gandotinib]
# Procedure, shortened: as §1
# [6] = compound: Cc1cc(Nc2cc(N3CCN(C)CC3)nc(Sc3ccc(NC(=O)C4CC4)cc3)n2)n[nH]1 [tozasertib]
# Procedure, shortened: as §1
# [7] = compound: Cc1cc(SCc2sc(-c3ccc(C(F)(F)F)cc3)nc2C)ccc1OCC(=O)O
# Procedure, shortened: as §1
# [8] = compound: Cc1ccc(-n2nc(C(C)(C)C)cc2NC(=O)Nc2ccc(OCCN3CCOCC3)c3ccccc23)cc1 [doramapimod]
# Procedure, shortened: as §1
# [9] = compound: Cc1ccc(C(=O)N(CCCN)[C@@H](c2nc3cc(Cl)ccc3c(=O)n2Cc2ccccc2)C(C)C)cc1 [ispinesib]
# Procedure, shortened: as §1
# [10] = compound: C[C@@H]1COCCN1C2=NC(=NC(=C2)C3(CC3)S(=O)(=O)C)C4=C5C=CNC5=CC=C4
# Procedure, shortened: as §1
# Sequence of UniProt Q15059 (Q15059 whole entry, looked up): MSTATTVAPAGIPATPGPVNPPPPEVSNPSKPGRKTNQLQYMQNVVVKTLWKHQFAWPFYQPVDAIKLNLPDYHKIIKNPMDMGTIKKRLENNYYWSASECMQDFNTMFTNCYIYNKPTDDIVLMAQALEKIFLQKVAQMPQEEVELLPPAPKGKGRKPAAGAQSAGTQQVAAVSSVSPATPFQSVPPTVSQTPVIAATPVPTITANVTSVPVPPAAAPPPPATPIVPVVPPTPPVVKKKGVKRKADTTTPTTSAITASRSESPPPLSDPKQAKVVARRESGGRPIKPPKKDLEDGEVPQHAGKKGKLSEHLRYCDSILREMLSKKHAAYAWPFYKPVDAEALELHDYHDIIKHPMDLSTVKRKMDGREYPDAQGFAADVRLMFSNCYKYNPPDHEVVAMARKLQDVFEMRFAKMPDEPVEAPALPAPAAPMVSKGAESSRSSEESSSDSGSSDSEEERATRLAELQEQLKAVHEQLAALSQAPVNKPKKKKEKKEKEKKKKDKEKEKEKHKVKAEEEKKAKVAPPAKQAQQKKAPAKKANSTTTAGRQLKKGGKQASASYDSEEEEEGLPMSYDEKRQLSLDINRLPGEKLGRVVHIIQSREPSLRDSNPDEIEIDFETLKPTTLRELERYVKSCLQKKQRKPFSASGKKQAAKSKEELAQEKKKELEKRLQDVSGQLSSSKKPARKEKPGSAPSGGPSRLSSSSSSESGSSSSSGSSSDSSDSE
# Sequence of UniProt Q9NWX5 (Q9NWX5 whole entry, looked up): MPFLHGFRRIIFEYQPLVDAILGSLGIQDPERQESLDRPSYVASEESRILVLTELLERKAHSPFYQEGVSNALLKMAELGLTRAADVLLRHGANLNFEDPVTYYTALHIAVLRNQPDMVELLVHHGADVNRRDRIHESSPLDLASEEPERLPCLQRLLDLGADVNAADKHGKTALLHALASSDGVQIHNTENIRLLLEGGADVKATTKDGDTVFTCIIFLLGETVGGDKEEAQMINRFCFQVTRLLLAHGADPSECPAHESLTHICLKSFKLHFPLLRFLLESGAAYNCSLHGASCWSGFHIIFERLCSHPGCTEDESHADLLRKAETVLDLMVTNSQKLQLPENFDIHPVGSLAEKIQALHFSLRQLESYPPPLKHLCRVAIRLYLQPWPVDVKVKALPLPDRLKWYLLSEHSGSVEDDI
# Sequence of UniProt Q9UNK9 (Q9UNK9 whole entry, looked up): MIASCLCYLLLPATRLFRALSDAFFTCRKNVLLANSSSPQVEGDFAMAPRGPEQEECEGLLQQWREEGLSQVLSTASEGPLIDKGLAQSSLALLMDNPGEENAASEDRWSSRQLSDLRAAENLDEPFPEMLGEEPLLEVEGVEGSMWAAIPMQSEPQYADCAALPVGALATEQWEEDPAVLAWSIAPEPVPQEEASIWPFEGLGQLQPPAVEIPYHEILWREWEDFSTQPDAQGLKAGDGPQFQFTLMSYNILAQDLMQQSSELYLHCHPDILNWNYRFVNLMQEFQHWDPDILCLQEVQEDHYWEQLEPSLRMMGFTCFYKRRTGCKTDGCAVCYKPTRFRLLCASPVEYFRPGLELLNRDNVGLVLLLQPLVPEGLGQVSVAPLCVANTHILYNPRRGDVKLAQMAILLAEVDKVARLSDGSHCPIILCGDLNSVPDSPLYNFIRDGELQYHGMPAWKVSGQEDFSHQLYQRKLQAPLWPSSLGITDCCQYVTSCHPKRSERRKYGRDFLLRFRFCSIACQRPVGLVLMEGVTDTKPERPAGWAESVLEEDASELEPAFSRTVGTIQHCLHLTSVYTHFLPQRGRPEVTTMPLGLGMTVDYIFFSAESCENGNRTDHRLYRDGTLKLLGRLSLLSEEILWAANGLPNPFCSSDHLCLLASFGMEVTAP
# Sequence of UniProt Q9Y312 (Q9Y312 whole entry, looked up): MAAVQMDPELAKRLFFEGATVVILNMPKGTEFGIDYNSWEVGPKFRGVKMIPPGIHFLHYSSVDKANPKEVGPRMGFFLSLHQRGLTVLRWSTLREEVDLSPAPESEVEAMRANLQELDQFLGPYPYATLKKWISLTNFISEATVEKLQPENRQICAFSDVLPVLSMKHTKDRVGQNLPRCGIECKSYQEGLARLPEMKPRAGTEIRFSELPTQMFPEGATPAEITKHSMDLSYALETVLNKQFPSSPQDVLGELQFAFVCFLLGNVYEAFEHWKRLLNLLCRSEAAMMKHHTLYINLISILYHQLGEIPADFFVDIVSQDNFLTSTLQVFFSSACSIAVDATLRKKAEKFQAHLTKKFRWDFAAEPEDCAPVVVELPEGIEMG
# Sequence of UniProt P17707 (P17707 whole entry, looked up): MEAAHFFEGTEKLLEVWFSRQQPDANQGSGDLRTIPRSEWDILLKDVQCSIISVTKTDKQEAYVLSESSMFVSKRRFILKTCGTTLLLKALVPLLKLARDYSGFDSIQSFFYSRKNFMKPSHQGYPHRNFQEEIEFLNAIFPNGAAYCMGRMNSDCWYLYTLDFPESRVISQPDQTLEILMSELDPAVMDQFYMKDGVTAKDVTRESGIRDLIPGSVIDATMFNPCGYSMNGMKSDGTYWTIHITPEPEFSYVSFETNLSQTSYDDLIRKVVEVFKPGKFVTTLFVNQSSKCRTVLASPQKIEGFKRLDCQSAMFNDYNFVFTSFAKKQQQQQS
# Sequence of UniProt P54252 (P54252 whole entry, looked up): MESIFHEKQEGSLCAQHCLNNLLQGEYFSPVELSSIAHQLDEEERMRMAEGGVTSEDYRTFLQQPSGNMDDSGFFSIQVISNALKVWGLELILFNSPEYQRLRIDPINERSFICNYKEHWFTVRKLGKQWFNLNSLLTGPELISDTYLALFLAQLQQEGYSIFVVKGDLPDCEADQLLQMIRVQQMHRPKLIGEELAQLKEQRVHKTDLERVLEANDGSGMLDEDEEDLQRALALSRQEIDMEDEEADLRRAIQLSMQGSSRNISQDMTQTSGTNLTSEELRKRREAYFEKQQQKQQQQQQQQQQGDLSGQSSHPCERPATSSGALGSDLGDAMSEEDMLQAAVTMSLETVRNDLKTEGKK
# Sequence of UniProt Q9UKV5 (Q9UKV5 whole entry, looked up): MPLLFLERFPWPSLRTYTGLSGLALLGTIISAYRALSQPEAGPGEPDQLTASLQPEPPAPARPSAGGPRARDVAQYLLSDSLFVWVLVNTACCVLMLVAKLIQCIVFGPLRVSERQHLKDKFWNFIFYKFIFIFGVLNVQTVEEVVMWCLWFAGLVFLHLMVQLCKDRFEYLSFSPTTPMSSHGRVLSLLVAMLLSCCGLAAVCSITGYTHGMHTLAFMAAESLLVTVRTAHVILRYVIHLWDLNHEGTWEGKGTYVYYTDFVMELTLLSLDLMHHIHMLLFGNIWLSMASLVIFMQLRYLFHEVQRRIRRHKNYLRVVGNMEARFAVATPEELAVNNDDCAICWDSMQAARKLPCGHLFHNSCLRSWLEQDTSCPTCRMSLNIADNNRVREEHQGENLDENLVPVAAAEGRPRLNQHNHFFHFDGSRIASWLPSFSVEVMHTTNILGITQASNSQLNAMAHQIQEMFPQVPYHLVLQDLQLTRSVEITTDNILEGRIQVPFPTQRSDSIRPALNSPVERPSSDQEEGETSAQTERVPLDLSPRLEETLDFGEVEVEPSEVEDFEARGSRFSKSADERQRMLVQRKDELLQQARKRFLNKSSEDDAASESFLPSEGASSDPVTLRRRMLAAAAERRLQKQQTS
# Sequence of UniProt P31749 (P31749 whole entry, looked up): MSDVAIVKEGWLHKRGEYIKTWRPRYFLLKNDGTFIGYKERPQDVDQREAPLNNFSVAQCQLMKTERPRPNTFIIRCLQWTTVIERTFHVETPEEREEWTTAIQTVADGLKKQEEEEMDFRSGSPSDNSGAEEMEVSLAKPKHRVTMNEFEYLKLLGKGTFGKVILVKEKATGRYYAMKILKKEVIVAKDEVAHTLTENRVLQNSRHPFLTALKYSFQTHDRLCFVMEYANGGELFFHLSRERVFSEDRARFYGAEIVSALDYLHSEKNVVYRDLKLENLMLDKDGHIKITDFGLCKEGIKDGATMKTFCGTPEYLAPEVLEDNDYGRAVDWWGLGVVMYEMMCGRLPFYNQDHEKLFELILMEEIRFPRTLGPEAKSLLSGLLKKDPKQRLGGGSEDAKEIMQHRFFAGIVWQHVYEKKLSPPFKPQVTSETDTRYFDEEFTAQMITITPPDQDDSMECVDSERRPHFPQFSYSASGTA
# Sequence of UniProt P25440 (P25440 whole entry, looked up): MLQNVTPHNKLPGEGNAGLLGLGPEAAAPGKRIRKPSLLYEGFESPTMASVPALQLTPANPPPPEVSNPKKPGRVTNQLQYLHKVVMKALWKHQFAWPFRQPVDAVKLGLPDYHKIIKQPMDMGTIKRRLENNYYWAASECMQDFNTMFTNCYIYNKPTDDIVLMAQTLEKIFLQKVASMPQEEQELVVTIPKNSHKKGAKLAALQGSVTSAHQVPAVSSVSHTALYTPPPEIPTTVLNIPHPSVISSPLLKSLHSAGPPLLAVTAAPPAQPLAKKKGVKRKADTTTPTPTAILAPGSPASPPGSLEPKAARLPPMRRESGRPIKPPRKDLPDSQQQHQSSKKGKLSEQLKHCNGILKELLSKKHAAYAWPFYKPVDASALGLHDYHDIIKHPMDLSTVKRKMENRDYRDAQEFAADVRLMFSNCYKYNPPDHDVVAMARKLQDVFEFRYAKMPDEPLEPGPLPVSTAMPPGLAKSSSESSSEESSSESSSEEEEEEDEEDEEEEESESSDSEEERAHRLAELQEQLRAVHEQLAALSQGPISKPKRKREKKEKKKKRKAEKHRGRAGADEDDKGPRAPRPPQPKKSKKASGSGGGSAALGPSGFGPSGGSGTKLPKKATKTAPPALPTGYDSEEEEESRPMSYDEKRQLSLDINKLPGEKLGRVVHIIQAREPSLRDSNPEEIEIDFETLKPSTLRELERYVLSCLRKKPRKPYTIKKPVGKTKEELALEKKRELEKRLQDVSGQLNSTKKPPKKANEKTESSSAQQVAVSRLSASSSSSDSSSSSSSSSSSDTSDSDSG
# Sequence of UniProt P55008 (P55008 whole entry, looked up): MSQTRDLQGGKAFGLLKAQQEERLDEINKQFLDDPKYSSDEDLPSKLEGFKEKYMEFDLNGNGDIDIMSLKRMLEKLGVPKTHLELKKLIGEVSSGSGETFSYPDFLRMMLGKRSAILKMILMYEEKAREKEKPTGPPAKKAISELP
Target,log2 fold change [1],log2 fold change [2],log2 fold change [3],log2 fold change [4],log2 fold change [5],log2 fold change [6],log2 fold change [7],log2 fold change [8],log2 fold change [9],log2 fold change [10]
BRD3 (UniProt Q15059),0.117,0.109,-0.02,0.193,-0.081,-0.027,-0.037,-0.083,-0.03,–
ADPRH (UniProt P54922),0.123,0.056,–,–,0.157,-0.033,–,-0.071,-0.002,0.201
ADAMTS5 (UniProt Q9UNA0),0.077,0.084,-0.08,0.111,0.178,-0.093,-0.136,0.052,-0.035,–
ATP6V1H (UniProt Q9UI12),-0.045,-0.199,0.003,0.018,0.021,0.06,0.014,0.038,-0.089,0.019
ANXA5 (UniProt P08758),0.03,0.045,-0.002,0.043,-0.083,0.041,0.052,-0.059,0.006,0.108
AGAP3 isoform 4 (UniProt Q96P47),-0.041,-0.231,0.07,–,–,0.183,–,0.125,-0.069,-0.133
APAF1 (UniProt O14727),-0.045,0.045,-0.061,0.268,0.047,–,0.119,0.006,-0.181,0.115
BRD2 isoform 2 (UniProt P25440),0.618,0.006,-0.065,0.295,-0.089,0.168,-0.083,0.064,–,–
BRAF (UniProt P15056),0.006,0.023,-0.072,-0.014,-0.013,-0.004,-0.014,–,-0.024,0.034
AHSA1 (UniProt O95433),0.035,0.034,-0.026,0.027,-0.077,0.015,0.023,-0.029,-0.003,0.058
AAR2 (UniProt Q9Y312),-0.06,-0.081,0.054,0.045,-0.29,0.011,0.021,-0.038,0.085,0.019
APOBEC3G (UniProt Q9HC16),-0.065,0.059,–,-0.189,–,0.013,0.102,0.023,-0.01,-0.165
ABCA4 (UniProt P78363),0.286,0.035,0.019,–,0.452,-0.055,–,0.004,-0.119,0.036
AP2M1 (UniProt C9JTK4),0.105,0.048,0.08,0.147,–,0.057,-0.03,0.032,–,0.158
BID isoform 2 (UniProt P55957),0.047,0.087,-0.019,0.049,-0.012,-0.012,-0.003,-0.013,0.022,0.409 (active)
AFG1L (UniProt Q8WV93),-0.04,-0.027,0.001,0.078,–,-0.147,-0.019,0.002,-0.253,0.074
ABCB6 (UniProt Q9NP58),0.03,-0.457 (active),-0.057,0.015,-0.031,-0.017,-0.028,0.049,-0.207,0.093
AMFR (UniProt Q9UKV5),-0.008,-0.04,-0.034,0.028,0.012,-0.029,0.071,0.057,-0.331 (active),0.018

Target,log2 fold change [1],log2 fold change [2],log2 fold change [3],log2 fold change [4],log2 fold change [5],log2 fold change [6],log2 fold change [7],log2 fold change [8],log2 fold change [9],log2 fold change [10]
AMD1 (UniProt P17707),-0.058,0.059,–,–,0.043,0.105,–,-0.07,0.008,0.035
ALDH18A1 (UniProt P54886),-0.281,0.08,-0.036,-0.255,-0.323,0.024,0.032,-0.146,0.164,-0.13
ATR (UniProt Q13535),0.063,-0.021,0.022,0.004,-0.09,-0.038,0.026,-0.123,0.004,–
BMP2K (UniProt Q9NSY1),0.136,0.411 (active),0.402 (active),-0.078,0.319,0.318,-0.051,0.024,-0.017,0
ARFGEF1 (UniProt Q9Y6D6),0.03,-0.135,0.052,0.021,-0.014,0.049,0.004,0.067,-0.024,0.022
AKT1 (UniProt P31749),-0.013,-0.104,0.135,-0.062,-0.144,0.032,0.298,-0.005,-0.03,-0.188
ATF7 isoform 6 (UniProt P17544),-0.131,0.061,-0.088,-0.093,–,-0.032,-0.054,0.158,0.223,0.02
ACOX3 (UniProt O15254),-0.006,-0.091,0.065,–,–,-0.018,–,0.14,–,0.016
ASB6 (UniProt Q9NWX5),0.019,0.013,–,–,0.109,–,–,0.037,-0.143,-0.025
BAIAP2 isoform 4 (UniProt Q9UQB8),-0.112,–,0.29,–,–,0.042,–,–,–,–
ATXN3 isoform 1 (UniProt P54252),–,-0.028,0.076,–,-0.028,-0.163,–,0.087,-0.043,–
AIF1 (UniProt P55008),0.008,–,–,–,–,–,–,–,-0.317,0.11
ADD1 isoform 4 (UniProt P35611),–,0.152,0.186,–,-0.153,–,–,-0.075,–,-0.213
ANGEL1 (UniProt Q9UNK9),–,-0.058,–,–,–,-0.077,–,-0.028,0.27,–
ARHGAP4 isoform 2 (UniProt P98171),0.023,–,0.212,-0.202,–,0.105,0.131,–,-0.111,–
AUH (UniProt Q13825),–,-0.301,-0.105,-0.036,-0.127,-0.098,0.135,0.071,-0.069,–
APOH (UniProt P02749),-0.22,-0.179,-0.071,-0.017,-0.747,-0.125,0.458,-0.108,-0.595,–
ARRDC1 (UniProt Q8N5I2),0.015,–,0.205,-0.263,0.1,-0.075,-0.071,–,-0.082,-0.097
